Assay results reported in article PMC7862700, “An all-to-all approach to the identification of sequence-specific readers for epigenetic DNA modifications on cytosine”.

Legend:
Experiment in all cases: DAPPL (digital affinity profiling via proximity ligation, sequencing); 10 mM Tris-HCl pH 7.5, 50 mM NaCl, 1 mM DTT, 4% glycerol, room temperature, 30 min; GST-TFs on glutathione beads, 16-mer random dsDNA library, 0.1% formaldehyde crosslink after washing; high values mean tight binding
Conditions in all cases: protein: recombinant; tags: N-terminal GST; dsDNA, one strand shown
FLI1 = biological target: T1, FLI1 (Homo sapiens, UniProt Q01543 1-452)
T1 sequence: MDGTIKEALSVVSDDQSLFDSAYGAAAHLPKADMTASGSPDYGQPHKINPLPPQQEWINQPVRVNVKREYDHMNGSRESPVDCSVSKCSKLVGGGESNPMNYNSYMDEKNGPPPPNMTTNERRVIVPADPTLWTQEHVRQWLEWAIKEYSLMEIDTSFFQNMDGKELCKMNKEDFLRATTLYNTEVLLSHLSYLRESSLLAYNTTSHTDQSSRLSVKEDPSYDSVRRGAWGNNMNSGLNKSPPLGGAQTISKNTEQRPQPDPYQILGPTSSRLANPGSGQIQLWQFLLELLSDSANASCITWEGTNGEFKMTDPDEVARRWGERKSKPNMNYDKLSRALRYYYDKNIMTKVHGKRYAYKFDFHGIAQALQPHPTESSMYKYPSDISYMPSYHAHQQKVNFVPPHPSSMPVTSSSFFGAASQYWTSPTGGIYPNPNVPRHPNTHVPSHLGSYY
How it was run: (§1)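 Binding signal is defined as a hexamer's read frequency for one factor over its frequency for the tag-only sample. To obtain reads, GST-fused human transcription factors were expressed in yeast, captured on glutathione beads, barcoded with DNA and pooled with that sample. Pools met 200 nmole of a 16-mer random double-stranded DNA library in Tris/NaCl/DTT/glycerol buffer for 30 min at room temperature before washing, 0.1% formaldehyde crosslinking, proximity ligation (BsaI/T4 ligase, 1 h, 37 °C), PCR and Illumina NextSeq500 sequencing.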

GABPA = biological target: T2, GABPA (Homo sapiens, UniProt Q06546 1-454)
T2 sequence: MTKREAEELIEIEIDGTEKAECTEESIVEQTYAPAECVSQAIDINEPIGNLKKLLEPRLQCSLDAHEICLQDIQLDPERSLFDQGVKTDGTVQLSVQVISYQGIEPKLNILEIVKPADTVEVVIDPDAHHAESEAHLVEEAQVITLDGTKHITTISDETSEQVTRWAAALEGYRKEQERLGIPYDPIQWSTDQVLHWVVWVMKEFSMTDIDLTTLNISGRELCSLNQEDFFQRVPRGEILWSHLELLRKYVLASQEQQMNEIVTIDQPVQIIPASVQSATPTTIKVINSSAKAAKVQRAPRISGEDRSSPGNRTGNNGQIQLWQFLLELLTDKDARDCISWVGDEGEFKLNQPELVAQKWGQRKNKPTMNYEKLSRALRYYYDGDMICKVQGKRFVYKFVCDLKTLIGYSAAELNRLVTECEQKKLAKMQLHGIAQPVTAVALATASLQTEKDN
How it was run: as §1

ERG = biological target: T3, ERG (Homo sapiens, UniProt P11308 1-479)
T3 sequence: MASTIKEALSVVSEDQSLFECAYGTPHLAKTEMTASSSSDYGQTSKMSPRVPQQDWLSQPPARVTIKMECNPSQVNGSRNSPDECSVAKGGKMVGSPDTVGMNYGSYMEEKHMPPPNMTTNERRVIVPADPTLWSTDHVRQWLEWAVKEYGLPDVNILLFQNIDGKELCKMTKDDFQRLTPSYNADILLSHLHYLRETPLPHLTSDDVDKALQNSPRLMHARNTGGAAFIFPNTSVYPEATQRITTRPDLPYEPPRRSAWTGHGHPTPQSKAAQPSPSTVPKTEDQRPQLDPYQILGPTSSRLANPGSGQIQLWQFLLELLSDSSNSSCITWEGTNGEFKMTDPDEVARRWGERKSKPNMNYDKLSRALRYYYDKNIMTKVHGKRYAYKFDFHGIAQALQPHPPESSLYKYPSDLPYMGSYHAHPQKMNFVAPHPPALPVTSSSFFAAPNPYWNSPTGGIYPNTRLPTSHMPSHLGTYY
How it was run: as §1

EHF = biological target: T4, EHF (Homo sapiens, UniProt Q9NZC4 1-300)
T4 sequence: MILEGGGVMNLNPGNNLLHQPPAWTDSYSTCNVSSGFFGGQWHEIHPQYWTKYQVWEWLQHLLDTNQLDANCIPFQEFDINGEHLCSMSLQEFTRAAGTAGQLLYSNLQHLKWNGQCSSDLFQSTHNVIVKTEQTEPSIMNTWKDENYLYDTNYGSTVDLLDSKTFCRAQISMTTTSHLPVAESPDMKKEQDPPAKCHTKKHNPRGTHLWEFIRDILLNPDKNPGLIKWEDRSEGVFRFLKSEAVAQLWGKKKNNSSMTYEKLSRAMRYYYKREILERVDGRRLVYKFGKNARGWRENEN
How it was run: as §1

SPIB = SPIB (Homo sapiens, UniProt Q01892 1-262)
How it was run: as §1

ETV5 = ETV5 (Homo sapiens, UniProt P41161 1-510)
How it was run: as §1

SPIC = biological target: T5, SPIC (Homo sapiens, UniProt Q8N5J4 1-248)
T5 sequence: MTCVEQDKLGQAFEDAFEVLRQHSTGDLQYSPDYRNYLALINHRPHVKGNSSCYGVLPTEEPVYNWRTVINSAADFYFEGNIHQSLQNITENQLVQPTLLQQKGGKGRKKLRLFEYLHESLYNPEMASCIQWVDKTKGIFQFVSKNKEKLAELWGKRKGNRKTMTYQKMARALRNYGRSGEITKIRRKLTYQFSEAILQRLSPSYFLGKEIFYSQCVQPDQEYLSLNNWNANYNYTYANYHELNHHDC
How it was run: as §1

ELF4 = ELF4 (Homo sapiens, UniProt Q99607 1-663)
How it was run: as §1

SPDEF = biological target: T6, SPDEF (Homo sapiens, UniProt O95238 1-335)
T6 sequence: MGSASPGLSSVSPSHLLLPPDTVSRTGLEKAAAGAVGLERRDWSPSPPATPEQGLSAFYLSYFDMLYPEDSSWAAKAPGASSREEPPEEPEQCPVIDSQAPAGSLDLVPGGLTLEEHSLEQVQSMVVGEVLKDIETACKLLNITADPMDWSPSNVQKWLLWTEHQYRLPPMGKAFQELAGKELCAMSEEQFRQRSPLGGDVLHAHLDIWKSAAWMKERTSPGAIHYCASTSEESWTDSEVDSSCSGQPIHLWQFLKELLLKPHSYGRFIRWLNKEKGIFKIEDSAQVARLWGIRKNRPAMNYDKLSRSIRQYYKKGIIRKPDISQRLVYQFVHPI
How it was run: as §1

ETV3 = biological target: T7, ETV3 (Homo sapiens, UniProt P41162-2 1-143)
T7 sequence: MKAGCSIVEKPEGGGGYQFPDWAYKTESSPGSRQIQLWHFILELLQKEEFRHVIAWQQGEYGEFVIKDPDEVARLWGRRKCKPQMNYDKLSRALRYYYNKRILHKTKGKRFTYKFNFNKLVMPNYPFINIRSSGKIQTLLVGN
How it was run: as §1

SPI1 = SPI1 (Homo sapiens, UniProt P17947 1-270)
How it was run: as §1

FEV = biological target: T8, FEV (Homo sapiens, UniProt Q99581 1-238)
T8 sequence: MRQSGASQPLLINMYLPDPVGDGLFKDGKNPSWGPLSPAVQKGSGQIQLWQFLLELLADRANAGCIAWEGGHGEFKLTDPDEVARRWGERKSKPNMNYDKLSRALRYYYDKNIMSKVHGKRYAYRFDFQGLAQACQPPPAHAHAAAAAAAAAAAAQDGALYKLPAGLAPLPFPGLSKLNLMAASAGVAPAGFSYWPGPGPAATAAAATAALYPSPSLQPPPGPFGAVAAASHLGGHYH
How it was run: as §1

ETV6 = ETV6 (Homo sapiens, UniProt P41212 1-452)
How it was run: as §1

ETV5, sequence (P41161 whole entry): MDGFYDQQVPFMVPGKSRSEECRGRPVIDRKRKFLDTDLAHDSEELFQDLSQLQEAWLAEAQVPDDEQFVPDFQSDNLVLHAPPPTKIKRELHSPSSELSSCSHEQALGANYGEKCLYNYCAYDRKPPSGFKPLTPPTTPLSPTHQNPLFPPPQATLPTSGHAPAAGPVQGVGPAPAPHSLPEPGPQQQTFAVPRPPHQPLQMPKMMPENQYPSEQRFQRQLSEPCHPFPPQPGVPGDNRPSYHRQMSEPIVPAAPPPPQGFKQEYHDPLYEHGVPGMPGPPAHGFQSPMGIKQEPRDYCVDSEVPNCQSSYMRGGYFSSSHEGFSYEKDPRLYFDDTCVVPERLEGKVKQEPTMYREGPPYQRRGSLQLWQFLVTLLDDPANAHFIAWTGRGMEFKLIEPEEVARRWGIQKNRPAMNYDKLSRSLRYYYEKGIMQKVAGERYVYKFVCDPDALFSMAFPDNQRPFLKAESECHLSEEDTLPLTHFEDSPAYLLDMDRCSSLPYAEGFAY
ETV6, sequence (P41212 whole entry): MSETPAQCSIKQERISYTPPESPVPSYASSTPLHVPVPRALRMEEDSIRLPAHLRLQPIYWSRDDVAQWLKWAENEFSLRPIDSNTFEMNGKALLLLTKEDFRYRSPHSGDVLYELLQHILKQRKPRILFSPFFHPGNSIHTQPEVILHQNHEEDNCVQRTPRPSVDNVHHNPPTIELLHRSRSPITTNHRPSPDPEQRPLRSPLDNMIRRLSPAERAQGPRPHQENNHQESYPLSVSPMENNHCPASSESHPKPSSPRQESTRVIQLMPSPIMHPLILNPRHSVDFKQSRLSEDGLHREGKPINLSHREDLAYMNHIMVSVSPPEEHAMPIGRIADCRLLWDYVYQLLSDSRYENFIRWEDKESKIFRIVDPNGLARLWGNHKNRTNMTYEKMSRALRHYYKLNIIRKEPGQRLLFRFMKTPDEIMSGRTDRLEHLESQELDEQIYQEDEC
ELF4, sequence (Q99607 whole entry): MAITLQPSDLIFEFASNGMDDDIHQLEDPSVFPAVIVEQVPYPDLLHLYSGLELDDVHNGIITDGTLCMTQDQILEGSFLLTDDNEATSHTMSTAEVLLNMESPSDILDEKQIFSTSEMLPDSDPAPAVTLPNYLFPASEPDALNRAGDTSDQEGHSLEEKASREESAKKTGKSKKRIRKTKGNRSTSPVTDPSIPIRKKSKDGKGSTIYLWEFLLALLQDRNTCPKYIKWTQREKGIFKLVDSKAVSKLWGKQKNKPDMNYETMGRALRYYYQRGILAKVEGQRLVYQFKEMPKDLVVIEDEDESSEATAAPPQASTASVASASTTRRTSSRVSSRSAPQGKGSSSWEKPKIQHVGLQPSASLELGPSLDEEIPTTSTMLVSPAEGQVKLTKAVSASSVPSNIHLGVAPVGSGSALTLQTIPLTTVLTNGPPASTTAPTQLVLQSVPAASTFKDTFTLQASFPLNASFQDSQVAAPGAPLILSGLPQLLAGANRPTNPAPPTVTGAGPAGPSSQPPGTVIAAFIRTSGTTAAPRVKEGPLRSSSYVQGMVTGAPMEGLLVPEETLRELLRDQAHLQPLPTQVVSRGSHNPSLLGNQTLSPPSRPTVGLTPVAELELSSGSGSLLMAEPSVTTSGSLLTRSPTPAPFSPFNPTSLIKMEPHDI
SPIB, sequence (Q01892 whole entry): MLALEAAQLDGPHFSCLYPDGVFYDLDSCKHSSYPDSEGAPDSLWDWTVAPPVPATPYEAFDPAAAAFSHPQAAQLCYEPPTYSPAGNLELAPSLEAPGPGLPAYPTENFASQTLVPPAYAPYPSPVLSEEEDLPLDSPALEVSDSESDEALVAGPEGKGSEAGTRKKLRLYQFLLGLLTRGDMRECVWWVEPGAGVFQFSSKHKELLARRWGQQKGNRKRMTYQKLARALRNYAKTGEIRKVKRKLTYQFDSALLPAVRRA

Row | Sequence | binding signal (FLI1) | binding signal (GABPA) | binding signal (ERG) | binding signal (EHF) | binding signal (SPIB) | binding signal (ETV5) | binding signal (SPIC) | binding signal (ELF4) | binding signal (SPDEF) | binding signal (ETV3) | binding signal (SPI1) | binding signal (FEV) | binding signal (ETV6)
1 | CGGATC | 1.04 fold enrichment (6-mer frequency, TF over GST control) | 1.04 fold enrichment (6-mer frequency, TF over GST control) | 1.05 fold enrichment (6-mer frequency, TF over GST control) | 1.02 fold enrichment (6-mer frequency, TF over GST control) | 1.01 fold enrichment (6-mer frequency, TF over GST control) | 1.03 fold enrichment (6-mer frequency, TF over GST control) | 1.02 fold enrichment (6-mer frequency, TF over GST control) | 1.01 fold enrichment (6-mer frequency, TF over GST control) | 1.67 fold enrichment (6-mer frequency, TF over GST control) | 1.06 fold enrichment (6-mer frequency, TF over GST control) | – | – | –
2 | AGTGTA | 1.03 fold enrichment (6-mer frequency, TF over GST control) | – | – | 1.02 fold enrichment (6-mer frequency, TF over GST control) | – | 1.05 fold enrichment (6-mer frequency, TF over GST control) | 1.19 fold enrichment (6-mer frequency, TF over GST control) | – | – | – | 1.24 fold enrichment (6-mer frequency, TF over GST control) | 1.01 fold enrichment (6-mer frequency, TF over GST control) | 1.03 fold enrichment (6-mer frequency, TF over GST control)
